Measurements taken from PubChem BioAssay (EPA / NIEHS).
Records with an inconclusive call do not appear. Where a structure was tested more than once in an assay, its records may differ in their call. The source made the active and inactive calls. How the source made its calls: active means hit-call score of the fitted dose curve at least 0.9, where 1 is the maximum; inconclusive means response in the unintended direction; inactive means score below 0.9.

target: human Thyroid Receptor Alpha (TRa), THRA (gene 7067) (UniProt P10827); experiment: NVS_NR_hTRa_Antagonist: NovaScreen (NVS) Nuclear Receptor Binding Assay for human Thyroid Receptor Alpha Antagonism (TRa) (AID 2283362);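 further: activity is loss of signal relative to DMSO baseline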
Summary of the method: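 Actives from a duplicate 25 uM single-point screen were retested in concentration series. The cell-free antagonist-format binding assay was read by AlphaLISA chemiluminescence at 1 h, scored as signal loss relative to DMSO.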

Chain of human Thyroid Receptor Alpha (TRa), THRA (gene 7067) (P10827 whole entry, looked up): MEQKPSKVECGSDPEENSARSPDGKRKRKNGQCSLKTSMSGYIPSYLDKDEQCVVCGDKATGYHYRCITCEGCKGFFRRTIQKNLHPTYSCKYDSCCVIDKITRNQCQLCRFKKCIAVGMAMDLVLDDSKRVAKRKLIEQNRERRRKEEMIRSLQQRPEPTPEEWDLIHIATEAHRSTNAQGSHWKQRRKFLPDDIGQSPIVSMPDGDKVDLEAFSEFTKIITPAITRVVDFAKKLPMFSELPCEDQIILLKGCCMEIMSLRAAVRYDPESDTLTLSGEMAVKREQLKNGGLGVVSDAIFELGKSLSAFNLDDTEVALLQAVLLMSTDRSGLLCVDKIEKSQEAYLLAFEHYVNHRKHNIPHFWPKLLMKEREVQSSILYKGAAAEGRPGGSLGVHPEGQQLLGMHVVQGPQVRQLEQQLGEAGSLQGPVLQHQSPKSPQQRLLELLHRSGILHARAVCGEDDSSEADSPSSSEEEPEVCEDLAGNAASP

Structure (SMILES)	outcome	AC50
CC/C=C\C/C=C\C/C=C\CCCCCCCC(=O)O	inactive	
Cc1ccc(N/N=c2\c(=O)cc/c(=N/Nc3ccc(S(=O)(=O)O)cc3)c2=O)c(C)c1		18.6 µM (active)
O=S1(=O)OC(c2ccc(O)cc2)(c2ccc(O)cc2)c2ccccc21		11 µM (active)

target: Glucocorticoid receptor (Homo sapiens) (UniProt P04150); experiment: NVS_NR_hGR: NovaScreen (NVS) Nuclear Receptor Binding Assay for human Glucocorticoid Receptor (GR) (AID 2283363);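 on AC50: activity is loss of specific radioligand binding signal relative to DMSO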
Summary of the method: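 Single-readout cell-free binding: radioligand plus extracted receptor, 16-hour dosing, filter radiodetection; 25 uM duplicate primary, concentration series secondary.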

Chain of Glucocorticoid receptor (Homo sapiens) (P04150 whole entry, looked up): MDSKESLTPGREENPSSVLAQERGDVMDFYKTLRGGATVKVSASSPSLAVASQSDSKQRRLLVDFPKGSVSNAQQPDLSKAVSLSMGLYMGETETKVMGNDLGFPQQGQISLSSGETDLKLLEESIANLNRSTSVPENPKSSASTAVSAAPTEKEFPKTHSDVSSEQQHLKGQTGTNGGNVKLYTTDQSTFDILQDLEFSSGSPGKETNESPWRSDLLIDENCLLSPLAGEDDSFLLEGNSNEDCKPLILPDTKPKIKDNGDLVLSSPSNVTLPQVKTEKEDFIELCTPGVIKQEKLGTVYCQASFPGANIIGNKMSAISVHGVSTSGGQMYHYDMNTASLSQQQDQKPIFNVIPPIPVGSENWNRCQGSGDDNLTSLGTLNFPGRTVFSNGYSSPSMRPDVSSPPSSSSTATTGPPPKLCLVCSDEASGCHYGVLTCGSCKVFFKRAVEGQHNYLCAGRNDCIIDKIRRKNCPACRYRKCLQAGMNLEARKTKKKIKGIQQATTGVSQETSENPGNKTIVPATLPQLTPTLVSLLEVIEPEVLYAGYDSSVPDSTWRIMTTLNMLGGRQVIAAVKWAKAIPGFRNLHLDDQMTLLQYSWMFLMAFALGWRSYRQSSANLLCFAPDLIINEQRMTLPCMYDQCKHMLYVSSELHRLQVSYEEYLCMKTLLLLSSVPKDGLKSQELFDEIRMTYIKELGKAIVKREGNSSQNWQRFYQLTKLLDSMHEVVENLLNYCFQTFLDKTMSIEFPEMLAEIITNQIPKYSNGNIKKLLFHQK

Structure (SMILES)	AC50	outcome
O=S(=O)(O)c1ccccc1C=Cc1ccc(-c2ccc(C=Cc3ccccc3S(=O)(=O)O)cc2)cc1	3.61 µM (active)	
CCCCCCCCCCCCCOP(=O)(O)O	10.4 µM (active)	
O=C1CCCC1		inactive
Oc1ccc(Cl)cc1Cc1cc(Cl)ccc1O	2.65 µM (active)	

target: Nuclear receptor subfamily 1 group I member 2 (Homo sapiens) (UniProt O75469); experiment: NVS_NR_hPXR: NovaScreen (NVS) Nuclear Receptor Binding Assay for human Pregnane X Receptor (PXR) (AID 2283365);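 further: a drop in FRET signal versus DMSO baseline means the compound binds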
Summary of the method: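 Human PXR binding measured by TR-FRET in a cell-free format, 2 h exposure. Single-concentration duplicates at 25 uM preceded concentration-response retests of actives; endpoint fitted positively relative to DMSO, loss of signal indicating binding.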

Chain of Nuclear receptor subfamily 1 group I member 2 (Homo sapiens) (O75469 whole entry, looked up): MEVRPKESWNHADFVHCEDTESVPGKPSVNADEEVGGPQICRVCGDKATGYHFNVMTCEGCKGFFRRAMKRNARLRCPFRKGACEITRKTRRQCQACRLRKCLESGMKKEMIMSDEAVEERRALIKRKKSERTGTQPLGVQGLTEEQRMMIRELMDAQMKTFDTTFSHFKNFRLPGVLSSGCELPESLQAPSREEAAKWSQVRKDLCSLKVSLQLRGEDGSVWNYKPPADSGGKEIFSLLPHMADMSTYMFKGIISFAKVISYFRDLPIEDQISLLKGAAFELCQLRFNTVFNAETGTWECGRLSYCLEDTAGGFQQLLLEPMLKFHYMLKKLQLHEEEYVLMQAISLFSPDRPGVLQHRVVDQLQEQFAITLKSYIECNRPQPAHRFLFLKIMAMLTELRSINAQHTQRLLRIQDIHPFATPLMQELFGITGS

Structure (SMILES)	outcome	AC50
COC(=O)c1c(C)cc(O)c(C)c1O	inactive	
CC/C=C\C/C=C\C/C=C\CCCCCCCC(=O)O		3.05 µM (active)
O=c1cc(-c2ccccc2)oc2ccccc12	inactive	
CCCCCCCCCCCCCOP(=O)(O)O	inactive	
CCCCC/C=C\C/C=C\CCCCCCCC(=O)OC	inactive	
Oc1ccc(Cl)cc1Cc1cc(Cl)ccc1O		16.8 µM (active)
Cc1ccc(N/N=c2\c(=O)cc/c(=N/Nc3ccc(S(=O)(=O)O)cc3)c2=O)c(C)c1		2.79 µM (active)
O=S1(=O)OC(c2ccc(O)cc2)(c2ccc(O)cc2)c2ccccc21	inactive	

target: Peroxisome proliferator-activated receptor gamma (Homo sapiens) (UniProt P37231); experiment: NVS_NR_hPPARg: NovaScreen (NVS) Nuclear Receptor Binding Assay for human Peroxisome Proliferator-activated Receptor gamma (PPARg) (AID 2283370)
Summary of the method: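 Fluorescence polarization readout of ligand binding to extracted human PPARg, measured at 2 h. Duplicate single-point screen at 25 uM, then concentration-series retesting; activity defined as signal loss versus DMSO.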

Chain of Peroxisome proliferator-activated receptor gamma (Homo sapiens) (P37231 whole entry, looked up): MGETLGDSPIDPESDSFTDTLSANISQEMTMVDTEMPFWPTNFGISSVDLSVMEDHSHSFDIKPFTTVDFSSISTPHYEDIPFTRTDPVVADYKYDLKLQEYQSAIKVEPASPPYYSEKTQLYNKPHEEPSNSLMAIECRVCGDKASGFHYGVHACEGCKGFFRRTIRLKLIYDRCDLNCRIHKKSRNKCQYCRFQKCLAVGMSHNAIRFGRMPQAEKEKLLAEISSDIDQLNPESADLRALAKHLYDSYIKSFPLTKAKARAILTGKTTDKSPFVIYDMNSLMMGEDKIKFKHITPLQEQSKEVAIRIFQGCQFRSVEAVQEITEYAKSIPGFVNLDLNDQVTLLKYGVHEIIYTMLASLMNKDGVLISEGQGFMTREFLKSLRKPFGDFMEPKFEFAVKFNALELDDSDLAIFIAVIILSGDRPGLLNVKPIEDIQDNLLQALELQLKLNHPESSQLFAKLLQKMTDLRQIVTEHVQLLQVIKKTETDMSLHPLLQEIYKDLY

Structure (SMILES)	AC50	outcome
CC/C=C\C/C=C\C/C=C\CCCCCCCC(=O)O	0.00769 µM (active)	
O=c1cc(-c2ccccc2)oc2ccccc12		inactive
O=S(=O)(O)c1ccccc1C=Cc1ccc(-c2ccc(C=Cc3ccccc3S(=O)(=O)O)cc2)cc1		inactive
CCCCCCCCCCCCCOP(=O)(O)O		inactive
CCCCC/C=C\C/C=C\CCCCCCCC(=O)OC	8.81 µM (active)	inactive
CC1=NN(c2cc(S(=O)(=O)O)ccc2Cl)C(=O)C1N=Nc1ccccc1 (stereo not given)		inactive
Oc1ccc(Cl)cc1Cc1cc(Cl)ccc1O	25 µM (active)	
Cc1ccc(N/N=c2\c(=O)cc/c(=N/Nc3ccc(S(=O)(=O)O)cc3)c2=O)c(C)c1	16 µM (active)	
O=S1(=O)OC(c2ccc(O)cc2)(c2ccc(O)cc2)c2ccccc21		inactive
